Laboratory results from the supplement of paper PMC6555819.

Tests used:
Assay in all cases: PBM binding z-score (relative to random genomic background probes); higher = stronger binding; sequences stand for … in GC…GCGATTGACAGCGTAGAATGAAGG
[1] = system: PPARg:RXRa DBDmut IVT, anti-RXR (DBD mutation: RXRa K156A/R161A, NR concentration 270 nM, RXRa partner concentration 90 nM)
How it was run: (§1)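 Custom Agilent 4×180K protein-binding microarrays carried double-stranded probes. Their 34-nt variable regions held direct-repeat seeds, single-nucleotide variants, half-site ablations and random human genomic background sequences. Arrays were incubated 1 h with ligand-free nuclear receptor dimers in PBS pH 7.4, 2% milk, 0.02% Triton X-100, 1 mM DTT, 0.2 mg/mL BSA and 0.4 mg/ml salmon testes DNA. Antibodies against each partner (one per run) detected binding, and scanned fluorescence was regression-normalized. Binding z-scores use random background probes as reference.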

[2] = system: PPARg:RXRa IVT, anti-PPARg (NR concentration 270 nM, RXRa partner concentration 90 nM)
How it was run: as §1

[3] = system: PPARg DBDmut:RXRa IVT, anti-PPARg (DBD mutation: PPARg1 K132A/R137A, NR concentration 270 nM, RXRa partner concentration 90 nM)
How it was run: as §1

[4] = system: PPARg DBDmut IVT, anti-PPARg (DBD mutation: PPARg1 K132A/R137A, NR concentration 270 nM)
How it was run: as §1

[5] = system: PPARg homodimer (NR concentration 180 nM)
How it was run: as §1

[6] = system: PXR:RXRa (NR concentration 270 nM, RXRa partner concentration 90 nM)
How it was run: as §1

[7] = system: PXR homodimer (NR concentration 270 nM)
How it was run: as §1

[8] = system: RARa:RXR (NR concentration 270 nM, RXRa partner concentration 90 nM)
How it was run: as §1

[9] = system: RARa homodimer (NR concentration 270 nM)
How it was run: as §1

[10] = system: RARb:RXRa (NR concentration 270 nM, RXRa partner concentration 90 nM)
How it was run: as §1

[11] = system: RARb homodimer (NR concentration 270 nM)
How it was run: as §1

[12] = system: RARg:RXRa (NR concentration 270 nM, RXRa partner concentration 90 nM)
How it was run: as §1

[13] = system: RARg homodimer (NR concentration 270 nM)
How it was run: as §1

[14] = system: RXRa DBDmut IVT, anti-RXR (DBD mutation: RXRa K156A/R161A, NR concentration 90 nM)
How it was run: as §1

[15] = system: RXRa homodimer (NR concentration 180 nM)
How it was run: as §1

[16] = system: THRa homodimer (NR concentration 90 nM)
How it was run: as §1

[17] = system: VDR homodimer (NR concentration 270 nM)
How it was run: as §1

[18] = system: THRa:RXRa (NR concentration 90 nM, RXRa partner concentration 90 nM)
How it was run: as §1

[19] = system: VDR:RXRa (NR concentration 270 nM, RXRa partner concentration 90 nM)
How it was run: as §1

| Sequence | PBM binding z-score [1] | PBM binding z-score [2] | PBM binding z-score [3] | PBM binding z-score [4] | PBM binding z-score [5] | PBM binding z-score [6] | PBM binding z-score [7] | PBM binding z-score [8] | PBM binding z-score [9] | PBM binding z-score [10] | PBM binding z-score [11] | PBM binding z-score [12] | PBM binding z-score [13] | PBM binding z-score [14] | PBM binding z-score [15] | PBM binding z-score [16] | PBM binding z-score [17] | PBM binding z-score [18] | PBM binding z-score [19] |
| --- | --- | --- | --- | --- | --- | --- | --- | --- | --- | --- | --- | --- | --- | --- | --- | --- | --- | --- | --- |
| CGAACTAGGTAAAGGACAGTGAATCTCCGCACGC | 5.6 | 4.4 | 0.46 | -0.605 | 0.363 | -0.407 | -0.167 | -0.453 | -0.188 | 1.21 | 0.899 | 0.243 | 0.583 | 0.0169 | 0.286 | -0.0591 | -0.21 | – | – |
| CCTACTGGGGCACGAAAGGTCATTGATTCAGTGA | 5.75 | 6.88 | 0.869 | 0.0108 | 3.09 | 5.68 | 1.16 | 5.47 | 0.333 | 4.41 | 4.81 | 4.75 | 4.85 | 0.748 | – | 0.632 | 2.34 | 4.03 | – |
| TAGCCTAGGTCATTCAGGCGCCAGTATAGAAAGC | 1.59 | 2.61 | 0.787 | -0.107 | 1.85 | 1.68 | -0.342 | 2.44 | -0.00217 | 3.56 | 2.25 | 3.97 | 4.09 | 1.78 | – | 0.451 | 1.3 | 2.7 | – |
| CGTCCAAGGTCAATGCTAGGCCAGTGAAAGCATT | 2.99 | 3.13 | -0.61 | -0.971 | 2.78 | 3.64 | 0.593 | 4.31 | 0.644 | 4.96 | 3.99 | 6.23 | 6.11 | 3.55 | – | 2.15 | 2.49 | 3.96 | – |
| CAAAGTAGGTCAAGAGGTCAAAGTCCGCTTCCCG | 8.4 | 8.84 | 1.65 | 1.18 | 5.39 | 6.22 | 3.31 | 7.83 | 2.53 | 5.55 | 5.78 | 8.31 | 7.92 | 2.89 | – | 1.84 | 4.84 | 4.21 | – |
| CTTAGTTGGTCAAGGTCACACACGCTATAGGTAC | 4 | 4.92 | 0.864 | 1.4 | 2.76 | 4.35 | 2.79 | 4.4 | 2.07 | 4.35 | 4.53 | 4.9 | 5.2 | 2.05 | – | 4.65 | 3.96 | 4.43 | – |
| GCTGCTAGGTTAACTGATGGTCAGCTAAAGCTCG | 2.43 | 1.36 | -1.35 | -0.847 | -0.127 | 0.00634 | -0.91 | 0.512 | -1.49 | 1.54 | 0.815 | 1.6 | 0.672 | 0.235 | – | -0.683 | -0.649 | 0.689 | – |
| CCTTACGGGTCACTCCATGTTATAGCATCGGAGT | 2.24 | 3.12 | 0.606 | 0.266 | 2.26 | 2.73 | 0.163 | 3.26 | 0.537 | 3.59 | 2.87 | 4.1 | 3.99 | 1.59 | – | -0.286 | 1.46 | 2.84 | – |
| ATCGAAAGGTCGCAGGTGAGTATACCCACCCGAA | 0.692 | 2.78 | 1.46 | 0.551 | 1.95 | 2.89 | 0.199 | 3.82 | 0.721 | 4.09 | 3.04 | 4.73 | 4.6 | 0.648 | – | 0.171 | 0.597 | 2.57 | – |
| ACTAGTTGGTCAGCTGAGGTCACACACAATTCGG | 1.96 | 3.06 | 0.93 | 1.21 | 2.63 | 5.47 | 2.09 | 4.69 | 2.64 | 3.79 | 4.52 | 4.26 | 4.51 | 1.35 | – | 4.99 | 3.54 | 5.14 | – |
| CCTAGTTGGTCAGGAGGCCACACACCGGATATGA | 0.654 | 1.37 | 0.117 | -0.424 | 0.805 | -0.041 | 0.627 | -0.174 | 0.55 | 1.23 | 1.51 | 0.776 | 1.23 | -0.19 | – | 0.708 | 0.435 | 0.326 | – |
| CCTACTGGGCCAAAAAGGTAATTGATGCCGATAA | 3.15 | 2.69 | 0.336 | -0.668 | -0.39 | -0.331 | -0.647 | 0.114 | 0.142 | 0.108 | -0.363 | 0.0737 | -0.0665 | -0.561 | – | -0.602 | -0.646 | 0.109 | – |
| ACTCGGAGGACAAATGTCAGAGCTACGCCAGTGA | 0.158 | 0.0513 | 0.143 | -1.07 | -0.0876 | -0.536 | -0.343 | -0.444 | -0.635 | 1.44 | 0.623 | 1.08 | 1.68 | 0.614 | – | -0.331 | -0.508 | 0.512 | -0.292 |
| AGTCAAAGTTCATCTAGGTATCGTAAGATATGCT | 0.0537 | 2.59 | 0.906 | 0.493 | 2.49 | 5.11 | 5.44 | 3.62 | 1.32 | 4.95 | 3.84 | 5.45 | 5.99 | 4.54 | – | -0.179 | 5.25 | 2.8 | 5.01 |
| TCTAGCTGGTCAAAGGTCACACACTCGAAATGCG | 2.35 | 5.48 | 0.807 | 1.12 | 4.18 | 6.12 | 0.771 | 7.74 | 2.13 | 4.89 | 5.13 | 7.3 | 6.69 | 1.15 | – | 1.36 | 1.86 | 3.88 | 5.36 |
| ATCTAAAGGTCGAAGGTGAGTATACCCACCCGAA | 0.448 | 2.65 | 1.07 | 0.686 | 1.22 | 2.87 | 0.401 | 4.15 | 0.981 | 3.76 | 2.54 | 4.32 | 3.66 | 1.74 | – | 0.159 | 0.755 | 2.21 | – |
